# PubChem BioAssay (Tox21)
# Results filed as inconclusive are left out. A call without a number means that no potency is given here. The source made the active and inactive calls. Unless noted, the call rests on the fitted dose curve.
# Key:
# [1] = qHTS assay to identify small molecule agonists of the sonic hedgehog signaling (Shh) pathway (AID 1259368); further: series mostly up to about 92 µM; nearly all actives have a fitted effect of over 15% in size
# Procedure, shortened: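 NIH/3T3-derived 3T3Gli1-Luc cells carrying a stably integrated Gli1 response element–firefly luciferase reporter were plated, left 4 hr at 37 C, then given compounds in DMSO for 24 hr. Luminescence was read 30 min after adding luciferase reagent.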
# [2] = qHTS assay to identify small molecule antagonists of the sonic hedgehog signaling (Shh) pathway (AID 1259369); further: nearly all actives have a fitted effect of over 45% in size; further: potency means the concentration at half of the fitted maximal effect
# Procedure, shortened: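 NIH/3T3-derived 3T3Gli1-Luc cells with stably integrated Gli1-Luc reporter were preincubated 4hr at 37 C, then given compounds in DMSO plus Shh conditioned medium and incubated 24hr. Firefly luciferase luminescence read after 30min reagent at room temperature.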
# [3] = molecular target: Estrogen receptor beta (Homo sapiens) (UniProt Q92731); test: qHTS assay to identify small molecule agonists of the estrogen receptor beta (ER-beta) signaling pathway (AID 1259377; active means well fitted activation curve with a large enough effect in the signal ratio in the repeat runs, not every such curve was filed as active; the % refers to the signal ratio)
# Procedure, shortened: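 Agonist mode cell assay in GripTite HEK293T cells expressing an ER-beta fusion that drives beta-lactamase from an Upstream Activator Sequence; 16 hr compound exposure at 37C, then 2 h LiveBLAzer B/G FRET substrate at room temperature, fluorescence read-out.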
# [4] = qHTS assay to identify small molecule agonists of the estrogen receptor beta (ER-beta) signaling pathway - cell viability counter screen (AID 1259380; active means well fitted curve in the direction sought with a large enough effect in the repeat runs; an effect the other way counts as inactive or inconclusive; further: nearly all actives have a fitted effect of over 30% in size; further: potency means the concentration at half of the fitted maximal effect)
# Procedure, shortened: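 ER-beta-UAS-bla HEK293T cells in medium with 2% charcoal-stripped FBS were preincubated 6 hr at 37C, dosed with compound in DMSO for 16 hr, then after the bla read, CellTiter-Glo was added for 30 min at room temperature; luminescence recorded.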
# [5] = molecular target: Androgen receptor (Homo sapiens) (UniProt P10275); test: qHTS assay to identify small molecule agonists of the androgen receptor (AR) signaling pathway in the presence of an antagonist (AID 1259381); further: nearly all actives have a fitted effect of over 15% in size
# Procedure, shortened: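 MDA-kb2 human breast carcinoma cells carrying an MMTV-luciferase reporter (AR- and GR-responsive) were treated with compounds at 15 concentrations plus 3.0uM final nilutamide for 16hr at 37C without CO2; luminescence was read after ONE-Glo addition.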
# [6] = qHTS assay to identify small molecule antagonists of the estrogen receptor beta (ER-beta) signaling pathway - cell viability counter screen (AID 1259382; active means well fitted curve in the direction sought with a large enough effect in the repeat runs; an effect the other way counts as inactive or inconclusive; further: nearly all actives have a fitted effect of over 55% in size; further: potency means the concentration at half of the fitted maximal effect)
# Procedure, shortened: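 ER-beta-UAS-bla HEK293T cells (2,000/well, 2% charcoal-stripped FBS) were pre-incubated 6 hr at 37C, then given compound plus 1nM final 17-beta-estradiol for 16 hr. Viability was read in the same wells by CellTiter-Glo luminescence after 30 min at room temperature.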
# [7] = qHTS assay to identify small molecule agonists or antagonists of the thyroid stimulating hormone receptor (TSHR) signaling pathway - wild type cell line counter screen (AID 1259384)
# Procedure, shortened: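 Counter screen in untransfected Hek293: compounds (15-point titration, triplicate) plus phosphodiesterase inhibitor Ro20-1724 added after 18 h plating; 30 min RT. Intracellular cAMP via competitive d2/cryptate immunoassay, 1 h incubation.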
# [8] = qHTS assay to identify small molecule agonists of the TGF-beta/Smad signaling pathway (AID 1346859; active means well fitted activation curve with a large enough effect in the signal ratio in the repeat runs, not every such curve was filed as active; the % refers to the signal ratio; further: series mostly up to about 77 µM)
# Procedure, shortened: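 Reporter line: HEK 293T with stably integrated SBE-controlled beta-lactamase. Compound exposure lasts 5 hr at 37 C and 5% CO2; substrate loading follows for 2 hr at room temperature, with emission read at 460 and 530 nm.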
# [9] = molecular target: Thyrotropin-releasing hormone receptor (Homo sapiens) (UniProt P34981); test: qHTS assay to identify small molecule antagonists of the thyrotropin-releasing hormone receptor (TRHR) signaling pathway (AID 1346877; active means well fitted inhibition curve with a large enough effect in the repeat runs, not every such curve was filed as active; further: series mostly up to about 51 µM)
# Procedure, shortened: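 TRHR-expressing HEK293 cells were seeded, cultured 18 h at 37 °C, then loaded with calcium dye for 2 h. Compounds were pre-incubated 5 min at room temperature before 1 nM TRH (final) was added, and kinetic fluorescence was recorded for 3 min.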
# [10] = molecular target: Estrogen receptor beta (Homo sapiens) (UniProt Q92731); test: qHTS assay to identify small molecule antagonists of the estrogen receptor beta (ER-beta) signaling pathway (AID 1259378; active means well fitted inhibition curve with a large enough effect in the signal ratio in the repeat runs, not every such curve was filed as active; the % refers to the signal ratio; further: potency means the concentration at half of the fitted maximal effect)
# Procedure, shortened: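 Antagonist mode: compounds added to beta-lactamase reporter HEK293T ER-beta-UAS cells stimulated with E2 (1nM final), 16 hr at 37C. LiveBLAzer B/G FRET substrate, 2 hours room temperature, fluorescence read-out.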
# [11] = qHTS assay to identify small molecule agonists of the androgen receptor (AR) signaling pathway in the presence of an antagonist - cell viability counter screen (AID 1259379; active means well fitted curve in the direction sought with a large enough effect in the repeat runs; an effect the other way counts as inactive or inconclusive; further: series mostly up to about 92 µM; nearly all actives have a fitted effect of over 25% in size)
# Procedure, shortened: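 MDA-kb2 human breast carcinoma cells (stable MMTV-luciferase, AR/GR responsive) were seeded 3,000 cells/well, pre-incubated 5 hr at 37C without CO2, then given 3.0uM nilutamide and compounds at 15 concentrations for 16 hr. Viability was read by CellTiter-Fluor fluorescence.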
# [12] = molecular target: Estrogen receptor (Homo sapiens) (UniProt P03372); test: qHTS assay to identify small molecule agonists of the estrogen receptor alpha (ER-alpha) signaling pathway in the presence of an antagonist (AID 1259383); further: top concentration of the series differs between compounds; nearly all actives have a fitted effect of over 15% in size
# Procedure, shortened: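 VM7Luc4E2 cells (endogenous full-length ER-alpha, 4×ERE-luciferase) were precultured 5 days in phenol red-free medium with 10% charcoal-stripped FBS, given 10.0nM ICI-182,780 (final), then treated with compounds at 15 concentrations for 22hr at 37C; luminescence read with ONE-Glo.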
# [13] = molecular target: Thyrotropin receptor (Homo sapiens) (UniProt P16473); test: qHTS assay to identify small molecule antagonists of the thyroid stimulating hormone receptor (TSHR) signaling pathway (AID 1259385); further: nearly all actives have a fitted effect of over 20% in size; further: potency means the concentration at half of the fitted maximal effect
# Procedure, shortened: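 Antagonist mode: compound-treated TSHR-expressing HEK293 cells were stimulated with 1.5 ng/mL TSH (final) in presence of Ro20-1724 for 30 min at RT. HTRF cAMP detection after 1 h; each compound tested at 15 concentrations, triplicate.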
# [14] = molecular target: Progesterone receptor (Homo sapiens) (UniProt P06401); test: qHTS assay to identify small molecule agonists of the progesterone receptor (PR) signaling pathway (AID 1346784); further: nearly all actives have a fitted effect of over 30% in size; further: potency means the concentration at half of the fitted maximal effect
# Procedure, shortened: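 Cells (PR-UAS-bla HEK 293T, GripTite) were plated in assay medium containing 2% charcoal-stripped FBS and incubated 6 hr. Test compounds in DMSO were added for 16 hr at 37C. FRET substrate was then loaded for 2 hr at room temperature before fluorescence reading.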
# [15] = molecular target: Progesterone receptor (Homo sapiens) (UniProt P06401); test: qHTS assay to identify small molecule antagonists of the progesterone receptor (PR) signaling pathway (AID 1346795; active means well fitted inhibition curve with a large enough effect in the signal ratio in the repeat runs, not every such curve was filed as active; the % refers to the signal ratio; further: potency means the concentration at half of the fitted maximal effect)
# Procedure, shortened: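 Antagonist mode: compounds tested against 1 nM (final) promegestone stimulation in HEK293T cells expressing PR-UAS-bla reporter, 16 hr at 37C, 5% CO2; beta-lactamase activity detected via B/G FRET substrate after 2 hr at room temperature.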
# [16] = qHTS assay to identify small molecule antagonists of the progesterone receptor (PR) signaling pathway - cell viability counter screen (AID 1346798; active means well fitted curve in the direction sought with a large enough effect in the repeat runs; an effect the other way counts as inactive or inconclusive; further: nearly all actives have a fitted effect of over 50% in size; further: potency means the concentration at half of the fitted maximal effect)
# Procedure, shortened: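 Counter screen for cytotoxicity: viability of PR-UAS-bla HEK293T cells was measured with CellTiter-Glo luminescence following 16 hr compound exposure in the presence of R5020.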
# [17] = qHTS assay to identify small molecule agonists of the progesterone receptor (PR) signaling pathway - cell viability counter screen (AID 1346799); further: nearly all actives have a fitted effect of over 45% in size; further: potency means the concentration at half of the fitted maximal effect
# Procedure, shortened: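 Cells (PR-UAS-bla HEK293T) are plated at 3,000/well in 2% charcoal-stripped FBS medium, rested 6 hr, dosed and incubated 16 hr at 37C. CellTiter-Glo is then added and luminescence measured after 30 min at room temperature.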
# [18] = qHTS assay to identify small molecule antagonists of the TGF-beta/Smad signaling pathway - cell viability counter screen (AID 1346824; active means well fitted curve in the direction sought with a large enough effect in the repeat runs; an effect the other way counts as inactive or inconclusive; further: nearly all actives have a fitted effect of over 50% in size)
# Procedure, shortened: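 Cytotoxicity counter-screen run in the same wells as the beta-lactamase Smad reporter read: CellTiter-Glo luminescence after 30 min at room temperature. HEK 293T SBE-bla cells had 5 hr compound exposure at 37 C with TGF-beta1 (0.25 ng/mL stock).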
# [19] = qHTS assay to identify small molecule agonists of the TGF-beta/Smad signaling pathway - cell viability counter screen (AID 1346829; active means well fitted curve in the direction sought with a large enough effect in the repeat runs; an effect the other way counts as inactive or inconclusive; further: top concentration of the series differs between compounds; nearly all actives have a fitted effect of over 45% in size)
# Procedure, shortened: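 Same-well cytotoxicity: CellTiter-Glo added after the 2 hr room-temperature beta-lactamase substrate step, luminescence measured 30 min later; cells had 5 hr of compound at 37 C.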
# [20] = qHTS assay to identify small molecule agonists of the estrogen receptor alpha (ER-alpha) signaling pathway in the presence of an antagonist - cell viability counter screen (AID 1259386; active means well fitted curve in the direction sought with a large enough effect in the repeat runs; an effect the other way counts as inactive or inconclusive;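 further: series mostly up to about 92 µM; cells exposed to compounds for 22 h at 37 °C before the viability read; nearly all actives have a fitted effect of over 30% in size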)
# Procedure, shortened: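 VM7Luc4E2 cells (endogenous full-length ER-alpha, 4×ERE-luciferase) were held 5 days in phenol red-free medium with 10% charcoal-stripped FBS, plated, then given 10.0nM ICI-182,780 and compounds at 15 concentrations for 22hr at 37C; viability read by CellTiter-Fluor fluorescence.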
# Estrogen receptor (Homo sapiens), sequence (P03372 whole entry, looked up): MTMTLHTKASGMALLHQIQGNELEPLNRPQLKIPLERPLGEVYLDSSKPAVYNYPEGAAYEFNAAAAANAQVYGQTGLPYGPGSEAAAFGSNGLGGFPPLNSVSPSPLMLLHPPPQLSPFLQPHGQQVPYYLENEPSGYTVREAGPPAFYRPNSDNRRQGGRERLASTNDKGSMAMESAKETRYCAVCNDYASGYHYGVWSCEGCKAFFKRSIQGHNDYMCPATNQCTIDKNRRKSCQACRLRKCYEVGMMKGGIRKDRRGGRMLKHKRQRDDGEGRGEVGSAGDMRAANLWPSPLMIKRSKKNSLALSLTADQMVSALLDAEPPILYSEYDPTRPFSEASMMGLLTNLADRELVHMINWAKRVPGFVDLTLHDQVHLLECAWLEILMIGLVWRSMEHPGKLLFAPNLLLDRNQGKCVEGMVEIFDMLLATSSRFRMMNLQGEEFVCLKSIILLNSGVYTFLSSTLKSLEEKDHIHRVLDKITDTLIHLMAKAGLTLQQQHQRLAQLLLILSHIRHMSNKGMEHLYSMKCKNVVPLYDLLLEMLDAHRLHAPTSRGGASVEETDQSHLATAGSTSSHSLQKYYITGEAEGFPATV
# Estrogen receptor beta (Homo sapiens), sequence (Q92731 whole entry, looked up, the tested form may be a part): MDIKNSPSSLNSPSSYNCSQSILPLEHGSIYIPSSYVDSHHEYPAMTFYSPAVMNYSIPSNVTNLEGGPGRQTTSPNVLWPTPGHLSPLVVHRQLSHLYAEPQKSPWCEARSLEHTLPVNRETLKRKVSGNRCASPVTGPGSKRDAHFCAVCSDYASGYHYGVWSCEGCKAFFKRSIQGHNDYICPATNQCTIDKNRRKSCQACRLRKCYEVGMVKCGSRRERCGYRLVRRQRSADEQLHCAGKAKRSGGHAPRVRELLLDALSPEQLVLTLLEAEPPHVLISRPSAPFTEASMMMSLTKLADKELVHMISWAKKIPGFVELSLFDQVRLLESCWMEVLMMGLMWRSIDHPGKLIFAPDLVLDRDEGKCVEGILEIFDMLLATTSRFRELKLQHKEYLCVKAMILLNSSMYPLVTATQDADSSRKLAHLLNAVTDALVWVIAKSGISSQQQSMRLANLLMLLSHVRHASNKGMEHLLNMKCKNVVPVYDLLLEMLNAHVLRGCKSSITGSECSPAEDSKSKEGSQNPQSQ
# Thyrotropin receptor (Homo sapiens), sequence (P16473 whole entry, looked up): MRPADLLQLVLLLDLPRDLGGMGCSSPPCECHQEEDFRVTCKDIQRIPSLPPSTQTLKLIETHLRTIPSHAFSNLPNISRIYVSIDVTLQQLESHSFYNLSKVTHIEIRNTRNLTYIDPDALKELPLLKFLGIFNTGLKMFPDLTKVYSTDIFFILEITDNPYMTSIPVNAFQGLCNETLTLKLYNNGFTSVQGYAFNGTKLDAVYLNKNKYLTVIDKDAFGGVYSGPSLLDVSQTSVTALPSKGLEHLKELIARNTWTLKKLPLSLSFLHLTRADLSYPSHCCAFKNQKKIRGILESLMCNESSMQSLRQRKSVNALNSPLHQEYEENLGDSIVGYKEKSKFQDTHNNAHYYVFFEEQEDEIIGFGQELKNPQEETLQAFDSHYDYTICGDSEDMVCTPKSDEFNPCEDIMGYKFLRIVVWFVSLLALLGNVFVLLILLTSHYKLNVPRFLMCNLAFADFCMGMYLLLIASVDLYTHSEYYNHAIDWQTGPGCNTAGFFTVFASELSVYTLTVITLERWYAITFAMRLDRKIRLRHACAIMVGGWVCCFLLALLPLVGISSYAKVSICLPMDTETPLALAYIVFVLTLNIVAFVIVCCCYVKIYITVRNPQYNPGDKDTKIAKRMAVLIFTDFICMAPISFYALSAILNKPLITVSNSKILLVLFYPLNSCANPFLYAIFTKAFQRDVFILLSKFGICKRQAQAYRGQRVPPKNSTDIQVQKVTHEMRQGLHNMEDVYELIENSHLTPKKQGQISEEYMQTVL
# Progesterone receptor (Homo sapiens), sequence (P06401 whole entry, looked up): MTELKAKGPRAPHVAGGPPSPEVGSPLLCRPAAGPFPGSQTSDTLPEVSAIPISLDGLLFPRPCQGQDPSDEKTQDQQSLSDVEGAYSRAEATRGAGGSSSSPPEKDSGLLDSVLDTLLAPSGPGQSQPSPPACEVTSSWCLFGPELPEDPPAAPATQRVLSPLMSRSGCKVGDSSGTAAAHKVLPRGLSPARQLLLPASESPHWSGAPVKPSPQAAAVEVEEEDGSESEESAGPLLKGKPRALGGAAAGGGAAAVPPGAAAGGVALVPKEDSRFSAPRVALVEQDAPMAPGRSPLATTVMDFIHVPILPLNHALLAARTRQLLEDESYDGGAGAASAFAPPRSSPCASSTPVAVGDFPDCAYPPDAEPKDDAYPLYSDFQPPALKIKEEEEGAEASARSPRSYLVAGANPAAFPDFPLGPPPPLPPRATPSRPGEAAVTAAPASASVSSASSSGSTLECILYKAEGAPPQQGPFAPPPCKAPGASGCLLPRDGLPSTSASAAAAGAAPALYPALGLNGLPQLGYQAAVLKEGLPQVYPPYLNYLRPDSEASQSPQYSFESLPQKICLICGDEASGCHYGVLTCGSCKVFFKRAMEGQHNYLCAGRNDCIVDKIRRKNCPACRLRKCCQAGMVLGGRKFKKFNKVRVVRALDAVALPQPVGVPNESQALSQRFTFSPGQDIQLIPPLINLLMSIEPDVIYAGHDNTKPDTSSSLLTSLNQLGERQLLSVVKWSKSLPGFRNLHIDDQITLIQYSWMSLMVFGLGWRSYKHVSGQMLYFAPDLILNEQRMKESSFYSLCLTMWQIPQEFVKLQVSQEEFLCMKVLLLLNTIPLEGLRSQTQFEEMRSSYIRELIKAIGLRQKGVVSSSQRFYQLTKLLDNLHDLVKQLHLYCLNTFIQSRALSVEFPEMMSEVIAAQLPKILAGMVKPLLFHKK
# Thyrotropin-releasing hormone receptor (Homo sapiens), sequence (P34981 whole entry, looked up): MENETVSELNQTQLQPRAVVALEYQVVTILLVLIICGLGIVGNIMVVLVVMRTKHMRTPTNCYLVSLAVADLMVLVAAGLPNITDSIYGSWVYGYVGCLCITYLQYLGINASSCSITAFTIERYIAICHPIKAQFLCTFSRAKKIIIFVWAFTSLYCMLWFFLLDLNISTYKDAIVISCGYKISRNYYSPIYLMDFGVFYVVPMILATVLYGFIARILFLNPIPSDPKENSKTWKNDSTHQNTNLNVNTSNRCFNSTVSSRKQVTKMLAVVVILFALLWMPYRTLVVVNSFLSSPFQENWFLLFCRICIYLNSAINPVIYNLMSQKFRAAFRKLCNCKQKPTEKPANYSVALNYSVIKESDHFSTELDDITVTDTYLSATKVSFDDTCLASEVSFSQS
# Androgen receptor (Homo sapiens), sequence (P10275 whole entry, looked up): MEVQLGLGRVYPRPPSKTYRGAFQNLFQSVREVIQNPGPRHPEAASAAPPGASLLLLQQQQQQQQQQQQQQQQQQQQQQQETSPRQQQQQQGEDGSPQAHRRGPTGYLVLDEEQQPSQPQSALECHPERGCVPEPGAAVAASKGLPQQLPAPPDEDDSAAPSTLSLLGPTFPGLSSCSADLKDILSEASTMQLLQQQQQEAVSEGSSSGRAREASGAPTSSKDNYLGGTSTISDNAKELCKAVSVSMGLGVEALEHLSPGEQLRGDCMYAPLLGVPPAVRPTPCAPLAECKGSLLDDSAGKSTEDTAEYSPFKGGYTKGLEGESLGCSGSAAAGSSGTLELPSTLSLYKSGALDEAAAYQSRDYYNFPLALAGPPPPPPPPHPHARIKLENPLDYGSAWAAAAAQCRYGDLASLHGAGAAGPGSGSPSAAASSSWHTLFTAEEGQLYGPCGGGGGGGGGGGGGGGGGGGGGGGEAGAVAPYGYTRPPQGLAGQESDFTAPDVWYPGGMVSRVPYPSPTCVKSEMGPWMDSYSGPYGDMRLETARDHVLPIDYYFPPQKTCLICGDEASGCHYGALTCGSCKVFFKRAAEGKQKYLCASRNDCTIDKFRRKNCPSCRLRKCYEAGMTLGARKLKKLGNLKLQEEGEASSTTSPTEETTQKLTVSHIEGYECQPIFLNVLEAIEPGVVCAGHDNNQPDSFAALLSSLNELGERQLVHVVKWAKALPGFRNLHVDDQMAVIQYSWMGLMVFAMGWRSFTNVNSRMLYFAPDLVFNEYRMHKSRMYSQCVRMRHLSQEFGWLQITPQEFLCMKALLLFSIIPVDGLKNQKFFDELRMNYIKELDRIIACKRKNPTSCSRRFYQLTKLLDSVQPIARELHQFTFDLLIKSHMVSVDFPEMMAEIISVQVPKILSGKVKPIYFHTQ
SMILES,Potency [1],Potency [2],Potency [3],Potency [4],Potency [5],Potency [6],outcome [7],Potency [8],outcome [9],Potency [10],Potency [11],Potency [12],Potency [13],Potency [14],Potency [15],Potency [16],Potency [17],Potency [18],Potency [19],Potency [20]
C[C@@H](O[C@H]1OCCN(Cc2n[nH]c(=O)[nH]2)[C@H]1c1ccc(F)cc1)c1cc(C(F)(F)F)cc(C(F)(F)F)c1,inactive,13.3 µM (active),inactive,26.6 µM (active),inactive,29.8 µM (active),inactive,inactive,inactive,,,,,,,,,,,
CC(=O)c1cc2ccccc2s1,inactive,inactive,,inactive,,,inactive,inactive,,inactive,inactive,inactive,inactive,inactive,inactive,inactive,inactive,inactive,inactive,
CN1C(=O)c2ccccc2C1=O,inactive,43.3 µM (active),,inactive,,inactive,inactive,inactive,inactive,inactive,inactive,,inactive,1.09 µM (active),,,,,inactive,inactive
Cc1cccc(N(C)C(=S)Oc2ccc3c(c2)CCC3)c1,inactive,inactive,inactive,,,inactive,,inactive,,,inactive,inactive,,inactive,,,inactive,inactive,inactive,
O=C(O)c1ccc(OCCCOc2ccc(C(=O)O)cc2)cc1,inactive,inactive,,inactive,,inactive,inactive,inactive,inactive,inactive,inactive,,inactive,inactive,inactive,inactive,inactive,inactive,inactive,
C[C@@H]1CN(CCCn2c3ccccc3c3ccccc32)C[C@H](C)N1,inactive,10.6 µM (active),inactive,10.6 µM (active),,11.9 µM (active),inactive,inactive,inactive,13.3 µM (active),,,33.5 µM (active),inactive,29.8 µM (active),11.9 µM (active),11.9 µM (active),,inactive,inactive
CC(C)=CCC1C(=O)N(c2ccccc2)N(c2ccccc2)C1=O,inactive,inactive,inactive,inactive,,inactive,inactive,inactive,inactive,,inactive,inactive,inactive,inactive,,inactive,inactive,inactive,inactive,inactive
CN1C[C@H](C(=O)N[C@]2(C)O[C@@]3(O)[C@@H]4CCCN4C(=O)[C@H](Cc4ccccc4)N3C2=O)C[C@@H]2c3cccc4[nH]cc(c34)C[C@H]21,inactive,inactive,inactive,,,,inactive,,inactive,,,inactive,11.9 µM (active),,,,,inactive,inactive,
Nc1ncnc2c1ncn2[C@H]1CC[C@@H](CO)O1,inactive,inactive,,inactive,,inactive,inactive,inactive,inactive,inactive,inactive,inactive,inactive,inactive,inactive,inactive,inactive,inactive,inactive,inactive
O=C(O)CCc1nc(-c2ccccc2)c(-c2ccccc2)o1,inactive,inactive,inactive,,,,inactive,inactive,inactive,,inactive,inactive,inactive,,,inactive,,,inactive,inactive
CCCCCC[C@@H](O)C/C=C\CCCCCCCC(=O)O,inactive,inactive,inactive,,,,inactive,inactive,inactive,,inactive,,inactive,inactive,inactive,,,inactive,inactive,inactive
CC1(C)[C@H](C(=O)O)N2C(=O)C[C@H]2S1(=O)=O,inactive,inactive,,inactive,,inactive,,inactive,inactive,11.9 µM (active),inactive,inactive,,,,inactive,inactive,,inactive,inactive
CCC(C)(C)OC,inactive,inactive,inactive,inactive,,inactive,inactive,inactive,inactive,,inactive,inactive,inactive,inactive,inactive,inactive,,inactive,,
O=C=Nc1cccc(C(F)(F)F)c1,inactive,inactive,inactive,30.4 µM (active),inactive,,inactive,inactive,inactive,,inactive,inactive,inactive,,inactive,inactive,,inactive,inactive,inactive
